Compound activity: PubChem BioAssay, several laboratories
Shown are actives, neighbours in structure and some others; about 2.2% of the full set was active somewhere.
SMARCA2 activ: SMARCA2 function activation, primary screen | MG213 cells, MMTV-luciferase reporter, dexamethasone, overnight | activation, % at 9.1 µM | 1% of 370,000 active | AID 652017; in the data active means activation above about 7.8%
HIF act: HIF pathway transcriptional activation; U2OS HRE-luciferase reporter, luminescence; normalized: DMSO 0%, desferrioxamine 100%; activation, % at 7.5 µM (by protocol); 0.32% of 300,000 active;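 active means mean activation of at least 10% of the iron chelator positive control signal, with at least half of replicates also reaching 10%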
GAA850 FXN act: activators of GAA850 frataxin (FXN) promoter | activation, % at 6 µM | HEK293 lucGAA850 FXN promoter luciferase reporter, 24 h; percent of 10 µM SAHA response | 0.56% of 360,000 active;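 active means activation above the average of all compounds screened plus 3 SD, cutoff fixed separately per campaign, cut at about 7.5% in these data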
Hsp70 activator: switches on Hsp70 transcription; activation, % at 10 µM; HeLa Hsp70 promoter luciferase reporter, luminescence; scaled: vehicle 0, proteasome-inhibitor control 100%; AID 1203; 0.04% of 200,000 active;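 active means activation above the mean across all tested compounds plus 3 SD, cutoff set per campaign, cut at about 5.5% in these data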
GalR3 antagonist: human GalR3 antagonism. O60755. HEK293 GalR3-CNG cAMP membrane potential fluorescence; galR3 body fused to GalR1 C-terminus. inhibition, % at 3 µM. 0.44% of 360,000 active;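 active means inhibition above the screen-wide average plus 3 SD, cut at about 13% in these data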;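 further: forskolin and galanin both at EC90 stimulate the cells; cAMP rise reported by CNG channel membrane potential dye signal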
Target sequence (O60755 1-299 limits assumed): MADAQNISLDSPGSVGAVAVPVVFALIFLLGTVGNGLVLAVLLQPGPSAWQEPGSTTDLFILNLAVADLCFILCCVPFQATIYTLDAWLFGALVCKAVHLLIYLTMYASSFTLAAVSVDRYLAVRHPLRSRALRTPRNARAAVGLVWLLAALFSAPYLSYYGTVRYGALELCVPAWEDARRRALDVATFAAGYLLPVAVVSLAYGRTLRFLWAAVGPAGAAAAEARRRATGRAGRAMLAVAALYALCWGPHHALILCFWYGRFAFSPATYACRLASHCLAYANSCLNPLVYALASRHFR
GAA30 FXN cntr: activates GAA30 frataxin promoter, counter-screen for GAA850 activators; shares compounds with GAA850 FXN act; HEK293 lucGAA30 FXN promoter luciferase, 24 h; DMSO = 0%, 5 µM ipriflavone = 100%; activation, % at 6 µM; 66% of 1,900 active; AID 588350;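 active means mean activation above the mean of solvent-only control wells plus 3 SD, cut at about 22% in these data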;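 further: counterscreen of GAA850 promoter hits where activity marks nonselective or luminescence artifacts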
FXN GAA850 conf: confirmation of GAA850 frataxin (FXN) promoter activators. 86% of 1,900 active. HEK293 lucGAA850 FXN promoter luciferase reporter, 24 h; 100% = activation by SAHA. shares compounds with GAA850 FXN act. AID 588351. activation, % at 6 µM;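 active means mean activation above a set limit taken from the primary screen, cut at about 8% in these data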
GalR3 antag conf: confirmation of human galanin receptor 3 antagonists. HEK293 GalR3 CNG cAMP biosensor, membrane potential fluorescence; galR3 fused to GalR1 carboxy tail; challenged with forskolin and galanin at EC90. AID 652245. 59% of 1,600 active. shares compounds with GalR3 antagonist. inhibition, % at 3 µM;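 active means inhibition above the primary screen's cutoff, the mean inhibition of all screened compounds plus 3 SD, cut at about 13% in these data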
CNG parental: counter-screen for GalR3 antagonists: nonspecific agonists in parental HEK-CNG cells | shares compounds with GalR3 antagonist | HEK293-CNG parental cells, cAMP membrane potential fluorescence; normalised: DMSO wells 0%, forskolin wells 100% | activation, % at 3 µM | 10% of 1,600 active | AID 652268; in the data active means activation above about 1.3%
Of the large screens only hits and unclear results are named; the others gave an inactive call (follow-up assays come after a bar, where shown).

CC(=O)N1CCN(C(=O)c2ccc(CNC(=O)c3cccc(Br)c3)cc2)CC1	none (no result: HIF act, GAA850 FXN act, Hsp70 activator, GalR3 antagonist)
COc1ccc(-n2nc(C(=O)NCC(=O)N3CCN(c4ccccn4)CC3)c3ccccc3c2=O)cc1OC	none
O=C(c1cccc(F)c1)N1CCCC(c2nc(-c3cccs3)no2)C1 (stereo not given)	none (no result: HIF act, GAA850 FXN act, Hsp70 activator, GalR3 antagonist)
COc1ccc(Nc2nccc(-c3cccc(N)c3)n2)cc1	GAA850 FXN act 13 (no result: Hsp70 activator) | GAA30 FXN cntr 130 | FXN GAA850 conf 100
CCOC(=O)[C@@H](C)N(Cc1ccc(OC)cc1)S(=O)(=O)N(Cc1ccccc1)[C@H](C(=O)OC)C(C)C	GAA850 FXN act 10.7 (no result: HIF act, Hsp70 activator) | GAA30 FXN cntr inactive | FXN GAA850 conf 21.3
CC(C)C[C@H]1COc2cccc(F)c2S(=O)(=O)N1Cc1cn(CCC2OCCO2)nn1	none (no result: HIF act, GAA850 FXN act, Hsp70 activator, GalR3 antagonist)
O=C(NCc1cccnc1)NC1(C(F)(F)F)Oc2ccc(Cl)cc2O1 (stereo not given)	GAA850 FXN act 12.3 (no result: SMARCA2 activ, GalR3 antagonist) | GAA30 FXN cntr 25.6 | FXN GAA850 conf 18.4
C=CCN(Cc1ccc(OC)c(OC)c1)C(=O)c1cc2cc(F)ccc2[nH]1	GAA850 FXN act 13 (no result: Hsp70 activator) | GAA30 FXN cntr 27 | FXN GAA850 conf 16
CC(=O)Cn1nnc2sc3c(c2c1=O)CCC(C(C)(C)C)C3 (stereo not given)	GAA850 FXN act 8.2 | GAA30 FXN cntr 118.7 | FXN GAA850 conf 44.9
CN(C)CCCN1C(=O)c2cccc3c([N+](=O)[O-])ccc(c23)C1=O	GAA850 FXN act 7.7 (no result: HIF act) | GAA30 FXN cntr inactive | FXN GAA850 conf 12
O=C(CCNC(=O)c1ccc(Br)cc1)NCc1ccccc1F	none (no result: Hsp70 activator)
O=C(OCc1cn(Cc2cccc(Cl)c2)nn1)N1CCCC1	none (no result: HIF act, GAA850 FXN act, Hsp70 activator, GalR3 antagonist)
CCCC(C)Sc1nc2c([nH]1)c(=S)n(C)c(=O)n2C (stereo not given)	GAA850 FXN act 10 (no result: HIF act, Hsp70 activator) | GAA30 FXN cntr inactive | FXN GAA850 conf 18
C[C@H]1CN([C@@H](C)CO)C(=O)c2c(c3ccccc3n2C)-c2ccccc2CO[C@H]1CN(C)Cc1cccc(F)c1	GAA850 FXN act 11.9 (no result: HIF act, Hsp70 activator) | GAA30 FXN cntr 23.3 | FXN GAA850 conf 9.9
CC1=NNC(=O)/C1=C\c1cn(-c2ccccc2)nc1-c1ccccc1	GAA850 FXN act 8.0, GalR3 antagonist 48.2 | GAA30 FXN cntr inactive | FXN GAA850 conf 14.8 | GalR3 antag conf 55.0 | CNG parental inactive
S=C(NC12CC3CC(CC(C3)C1)C2)N1CCCC1	GAA850 FXN act 9.4 | GAA30 FXN cntr 26.6 | FXN GAA850 conf 10.8
Cc1cc(C)nc(NC(=S)NC(=O)c2ccccc2F)n1	none (no result: Hsp70 activator)
Cc1ccc(-c2cc(C(=O)NCCCN3CCOCC3)no2)cc1	none
O=C1CCC(C(=O)N2CCC(CO)CC2)CN1Cc1ccc(Cl)cc1 (stereo not given)	none (no result: Hsp70 activator)
Cc1ccc(-c2cc(-c3ccccc3)c(C#N)c(N)n2)o1	none
Cc1cc(C)cc(NC(=O)CN2CCN(CCN=CC3=C(O)CC(c4ccc(Cl)cc4)CC3=O)CC2)c1 (stereo not given)	none
COc1cc2c(cc1OC)-c1cc(NC3CCCCCCC3)nc(=O)n1CC2	GAA850 FXN act 8.1, GalR3 antagonist 47.1 | GAA30 FXN cntr inactive | FXN GAA850 conf 12.8 | GalR3 antag conf 57.4 | CNG parental 1.4
CCCCN1C(=O)/C(=C/C=C2/CC(C)(C)CN2C)SC1=S	GAA850 FXN act 8.6 | GAA30 FXN cntr 95 | FXN GAA850 conf 33
COCC(=O)Nc1nc2ccccc2s1	none
CCOc1ccc(NC(=O)Nc2cc(-c3ccccc3)sc2C(=O)OC)cc1	none
CCC(CC)c1nnc(NC(=O)CN2C(=O)C3C4C=CC(C4)C3C2=O)s1 (stereo not given)	GAA850 FXN act 9.9 | GAA30 FXN cntr inactive | FXN GAA850 conf inactive
N#Cc1ccc(Nc2nc(NCc3ccccc3)nc3ccsc23)cc1	GAA850 FXN act 9.5 (no result: HIF act, Hsp70 activator) | GAA30 FXN cntr 33 | FXN GAA850 conf 13
COc1cc2c(cc1OC)-c1cc(NC3CCCCC3)nc(=O)n1CC2	GAA850 FXN act 10.3, GalR3 antagonist 43.5 | GAA30 FXN cntr inactive | FXN GAA850 conf 11.2 | GalR3 antag conf 33.4 | CNG parental inactive
CN(C)c1nc(OCCNC(=O)COc2ccc(Cl)cc2Cl)nc(N(C)C)n1	GAA850 FXN act 8.3 | GAA30 FXN cntr inactive | FXN GAA850 conf inactive
COc1cccc(NC(=O)c2ccc3nc(C)sc3c2)c1	GAA850 FXN act 7.6 (no result: Hsp70 activator) | GAA30 FXN cntr 120 | FXN GAA850 conf 40
N#CCSc1nc(N)c(C#N)c(C2CCCCC2)c1C#N	GAA850 FXN act 10.7, GalR3 antagonist 72.1 | GAA30 FXN cntr inactive | FXN GAA850 conf 18.9 | GalR3 antag conf 88.1 | CNG parental inactive
O=C(c1ccccc1)c1c2c(cc3sc4ccccc4[n+]13)-c1cccc3cccc-2c13	none (no result: HIF act)
O=C(NC1CCCC1)c1cc(-c2cccs2)on1	HIF act 32.1, GAA850 FXN act 18.1 | GAA30 FXN cntr 158.8 | FXN GAA850 conf 91.5
CCn1c2ccccc2c2cc(NC(=O)CSc3nnc(-c4cccc(OC)c4)n3N)ccc21	GAA850 FXN act 8.4 | GAA30 FXN cntr inactive | FXN GAA850 conf 9.0
CNC(=O)c1cc2cccc(OC)c2oc1=O	none
COc1nc(N)nc(NC23CC4CC(CC(C4)C2)C3)n1	GAA850 FXN act 9.2 | GAA30 FXN cntr 57 | FXN GAA850 conf 20
COc1ccc(OC)c(CN2C(=O)CCCC2(C)c2nnnn2C2CCCC2)c1 (stereo not given)	none (no result: HIF act, GAA850 FXN act, Hsp70 activator, GalR3 antagonist)
N#CCn1c2ccccc2c2nc3ccccc3nc21	GAA850 FXN act 9.3 | GAA30 FXN cntr 51.8 | FXN GAA850 conf 18.3
Cc1[nH]c2ccccc2c1C(=O)/C=C/c1ccccc1Cl	GAA850 FXN act 7.7 | GAA30 FXN cntr 117 | FXN GAA850 conf 44
COc1ccc(CN2CCC(CNC(=O)NC(C)C)CC2)cc1	none (no result: HIF act, GAA850 FXN act, Hsp70 activator, GalR3 antagonist)
CC1=C(C(=O)OCc2ccccc2)C(c2ccccc2)NC(=O)N1 (stereo not given)	none (no result: Hsp70 activator)
